This is a sample that favours compounds with a hit; in the whole collection about 3.9% have one here.
USP2a inh: inhibitors of human ubiquitin-specific protease USP2a. O75604. USP2 core, Ub-CHOP2 coupled fluorogenic reporter, 485/531. Potency, µM (series often up to 38.3 µM), actives largely listed as inhibitors. 0.01% of 330,000 active. AID 463254
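Cell-free coupled assay: 10nM USP2 core preincubated 30min RT with compound in Tris-HCl pH 8.0/CaCl2/CHAPS buffer, then 25nM Ub-CHOP2 and 25nM reporter substrate; fluorescence (Ex 485/Em 531) read after 60min RT, normalized to NEM inhibition, concentration-response curves fitted.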
Eya2 inh: inhibitors of human Eya2 phosphatase activity; O00167; recombinant Eya2, OMFP fluorescence dephosphorylation (OMFP is methylfluorescein phosphate); Potency, µM (highest dose often 76.9 µM), usual class: inhibitors; 0.006% of 330,000 active; AID 488837
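Eya2 (0.2 uM) preincubated 10 min at ambient with compound, then OMFP substrate added at 50 uM; 10 min reaction in 50 mM HEPES pH 7.5, 50 mM NaCl, 5 uM MgCl2, 0.05% BSA, 1 mM DTT. Fluorescence read at Ex 485/Em 525 nm.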
D1 potentiator: human D1 dopamine receptor positive modulation | P21728 | HEK293 TREx D1 cells, calcium flux, dopamine EC20 potentiation | potentiation, % at 10 µM | 0.036% of 360,000 active; in the data active = potentiation above about 30%
D1 agonist: agonists of human D1 dopamine receptor; P21728; HEK293 T-REx D1 cells, calcium flux, agonist mode; activation, % at 2 µM; 1% of 360,000 active; in the data active = activation above about 30%
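Tetracycline-induced HEK293 TREx D1 cells, force-coupled to calcium signalling, were dye-loaded with a no-wash calcium kit. Compound was pin-added after a 10 s baseline. Fluorescence was read kinetically at 1 cycle/s for 180 s, with calcium rises flagged as agonism.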
GALK inh: galactokinase (human) inhibition. Purified GALK, Kinase-Glo residual ATP luminescence. AID 1868. 0.007% of 270,000 active. Potency, µM (highest dose often 57.5 µM), actives largely listed as inhibitors
Target sequence (P51570 whole entry, looked up): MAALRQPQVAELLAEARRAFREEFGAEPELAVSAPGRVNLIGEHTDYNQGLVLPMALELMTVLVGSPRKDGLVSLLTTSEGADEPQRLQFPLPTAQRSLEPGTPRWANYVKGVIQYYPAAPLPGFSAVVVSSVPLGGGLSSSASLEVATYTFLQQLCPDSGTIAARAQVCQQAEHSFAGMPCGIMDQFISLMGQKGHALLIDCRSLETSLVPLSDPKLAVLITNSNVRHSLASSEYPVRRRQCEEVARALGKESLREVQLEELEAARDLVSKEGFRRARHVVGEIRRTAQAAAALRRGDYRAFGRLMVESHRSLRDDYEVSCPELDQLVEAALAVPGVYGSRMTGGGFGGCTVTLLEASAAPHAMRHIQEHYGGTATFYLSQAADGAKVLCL
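5 nM enzyme, 35 uM ATP, 100 uM galactose, 20 mM HEPES pH8.0, 5 mM MgCl2; 1 h RT; residual ATP by Kinase-Glo Plus luminescence, qHTS format.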
D1 antagonist: antagonists of human D1 dopamine receptor | HEK293 TREx D1 cells, calcium flux, dopamine EC80; active compounds read low | activity change, negative = inhibition, % at 10 µM | 3.2% of 360,000 active | P21728; in the data active = activity change below about -30%
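Tetracycline-induced HEK293 Trex D1 cells, force-coupled to calcium, dye-loaded; compounds added and read 180 s, then EC80 dopamine added and calcium flux tracked kinetically another 180 s.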
Of the large screens only hits and unclear results are named; the others gave an inactive call. Unless noted, calls follow the shape of the dose curve; as a rule, active = well fitted inhibition curve with a large enough effect; inconclusive = small, poorly fitted or top-dose-only effect, or effect the other way; inactive = flat fitted curve, though single readings scatter.

CN1CCN(CC(=O)NC(=O)NC2CCCCC2)CC1	none (no result: GALK inh)
Cc1ccc(SCc2nc(-c3ccc(C(=O)NCC(C)c4ccccc4)cc3)oc2C)cc1 (configuration not stated)	D1 agonist 30 (no result: USP2a inh, Eya2 inh, GALK inh)
CC(=O)c1ccc(S(=O)(=O)NCCCC(=O)N(C)Cc2ccc3c(c2)OCO3)cc1	D1 antagonist -56.5 (no result: GALK inh)
CCC1=NN(C(=O)c2ccc(Cl)cc2)C(O)(c2ccc(C)cc2)C1 (configuration not stated)	none
Cc1ccc(-c2ccc(SCC(=O)NC3CCCC3)nn2)cc1	D1 antagonist -31
COc1cccc(C2C=C(c3ccc(Br)s3)Nc3ncnn32)c1OC (configuration not stated)	D1 agonist 48.4
Cc1ccc(S(=O)(=O)NC(=O)C2CCCCC2)cc1	D1 antagonist -36 (no result: GALK inh)
COc1ccccc1N1CCN(c2ccc(=O)n(CC(=O)O)n2)CC1	none (no result: USP2a inh, Eya2 inh, GALK inh)
CCSC1=C(C#N)C(c2ccc(OC)c(OC)c2)CC(=O)N1 (configuration not stated)	none
O=C(Nc1ccc(N2CCOCC2)cc1)C1CCCCN1S(=O)(=O)c1ccccc1 (configuration not stated)	D1 antagonist -32
Cc1oc2ccc(O)c(CN3CCN(Cc4ccccc4)CC3)c2c1C(=O)Nc1ccccc1	none (no result: USP2a inh, Eya2 inh, GALK inh)
O=C1C=C(N2CCOCC2)c2ccccc2C1=O	GALK inh 13µM
Cc1c(C(=O)NCCc2ccc(Cl)cc2)sc2nc3n(c(=O)c12)CCC3	none
COCCNc1ccc(-c2nc(-c3ccccn3)no2)cc1[N+](=O)[O-]	none (no result: USP2a inh, Eya2 inh, GALK inh)
CCn1c(C)c(C)c2cc(C(=O)NCc3ccc(F)cc3)ccc21	D1 agonist 34 (no result: USP2a inh, Eya2 inh, GALK inh)
C=CCn1c(=N)n(CC(O)COc2ccccc2OC)c2ccccc21 (configuration not stated)	none
CCc1ccc(NC(=O)N(Cc2c[nH]c3ccccc23)C2CCCCCC2)cc1	none (no result: USP2a inh, Eya2 inh, GALK inh)
CC(C)c1ccc(NC(=O)c2ccc(NC(=O)CCS(=O)(=O)c3cccs3)cc2)cc1	none (no result: USP2a inh, Eya2 inh, GALK inh)
COc1ccc(/C=N/NC(=O)c2ccc3c(c2)NC(=O)C(C)(C)O3)cc1OC	none
Cc1nc2c(s1)sc1ccccc12	none
CCCCCCN1C=CC=C/C1=C/C=C(C#N)C#N	D1 agonist 132 (no result: GALK inh)
Cc1ccc2c(c1)c(=O)c(C(=O)c1ccc3c(c1)OCO3)cn2Cc1cccc(F)c1	D1 antagonist -66 (no result: USP2a inh, Eya2 inh, GALK inh)
O=C(CC(c1ccccc1)c1ccccc1)Nc1nn[nH]n1	D1 antagonist -31.3
CCOc1ccc(S(=O)(=O)N2CCC(n3c(C)nc4cccnc43)CC2)cc1	D1 agonist 34 (no result: USP2a inh, Eya2 inh, GALK inh)
O=C(NCCc1ccccc1Cl)c1ccc2c(=O)n(-c3ccccc3)c(=O)[nH]c2c1	none (no result: USP2a inh, Eya2 inh, GALK inh)
COc1ccc(-c2noc(N3CCC(C(=O)NC(C)c4ccccc4)CC3)n2)cc1 (configuration not stated)	D1 antagonist -34.8 (no result: GALK inh)
O=C(COc1ccc(Br)cc1)NCCCNC(=O)c1cccnc1	none
Cc1ccc(OCCN2CCNCC2)c([N+](=O)[O-])c1	none
COc1ccccc1N1CCN(C(=O)CSc2ncnc3scc(-c4ccccc4)c23)CC1	none
CCc1nn(CC(=O)N2CCC(C)CC2)c(=O)c2cccn12	none
CN(C)c1ccc(CNC(=O)C2CCN(C(=O)c3ccc(-n4ccc5ccccc54)s3)CC2)cc1	none (no result: USP2a inh, Eya2 inh, GALK inh)
O=c1c2cc(F)ccc2sn1-c1ccccc1	D1 agonist 38.9 (no result: GALK inh)
COc1ccc(C2C(C(=O)N3CCN(c4ccccc4)CC3)c3ccccc3C(=O)N2C)cc1 (configuration not stated)	D1 antagonist -40.9
COc1cccc2cc(C(=O)N3CCN(c4ccccn4)CC3)c(=O)oc12	D1 antagonist -36.7
Cc1ccc(Cn2c(CNC(=O)c3ccccc3Br)nc3cccnc32)cc1	none (no result: USP2a inh, Eya2 inh, GALK inh)
CCCc1nnc(SCCSc2nnc(CCC)n2N)n1N	D1 antagonist -32
Cc1nc(C(=O)NNC(=O)c2cccc(Cl)c2)c(C(F)(F)F)o1	none

High-throughput results deposited in PubChem BioAssay by National Center for Advancing Translational Sciences (NCATS).
